Molecules are shown by their SMILES. Compounds without any hit were thinned out: in the full panel of roughly 83,000, 20% have a hit.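 Cells were grown in 96-well plates and exposed to the test compound at a single concentration for 48 hours; results are reported as percent growth, with values below 10 considered active.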 Unmarked numbers belong to inactive results. Activity calls are given as the source filed them.

The test system of this test is IGROV1 ovarian. The experiment in a line: NCI-60 one-dose screen, 48 h (100 = growth as untreated, 0 = no growth, -100 = all killed). Particulars: 10 µM unless noted. The procedure:
Growth inhibition of the IGROV1 human tumor cell line is measured as a screen for anti-cancer activity. Cells are grown in 96 well plates and exposed to the test compound for 48 hours. Compounds are tested at a single concentration, which is 10^-5 M for most compounds. The reported endpoint is percent growth (GI% or GIPRCNT), where numbers from 0 - 100% represent growth inhibition, and numbers from -100% - 0 represent cell death. For example, a value of 40 represents 60% growth inhibition. A value of 0 means no net growth occurred over the course of the experiment. A value of -40 indicates 40% of cells at the beginning of the experiment died by the end of the experiment. A value of -100 means all cells are dead at the end of the experiment.
NCI-60 Human Tumor Cell Lines Screen was performed using the standard one-dose NCI protocol, which is described in more detail at https://dtp.cancer.gov/discovery_development/nci-60/default.htm.
Compounds with GIPRCNT values below 10 were considered active. Activity score was based on GIPRCNT using the following formula: […]
Score is 0 for GIPRCNT values of 100 or above, 50 for GIPRCNT values of 0, and 100 for GIPRCNT values of -100.
`CN1CCN(c2nc(-c3cnc4ccccc4n3)cc3ccccc23)CC1`: the growth is 73.7%.

For the compound `Cc1cc(=O)n2nc(-c3cn(C)c4ccc(Cl)cc34)sc2n1`, the growth is 83.7%. For `C/C(Cc1ccc(Cl)cc1)=C(/c1ccccc1)c1ccc(OCCN)cc1`, the growth was 98.3%.

In the case of `Nc1nc(-c2cccc([N+](=O)[O-])c2)c(N=Nc2ccccc2Cl)s1`, the growth is 74.8%. In the case of `O=[N+]([O-])c1ccc(-c2nnc(SCc3ccc(O)c4ncccc34)o2)cc1`, the growth is 31.7%. Turning to `N#C/C(=C\c1ccc2ccccc2c1)C(=O)Nc1sc2c(c1C#N)CCC2`, the growth was 107%. Consider `COc1cc(O)c2c(c1)[C@H]1O[C@@H]1C[C@H](O)[C@H](O)C(=O)/C=C\C[C@H](C)OC2=O`, for which the growth was 39%. `CCc1ccc(NC(=O)N[C@@H](Cc2cccc(C)c2)C(=O)N[C@@H]2C(=O)N3CCC[C@H]3C(=O)N3CCCC[C@H]3C(=O)N[C@@H](CO)C(=O)N3C[C@H](C)C[C@H]3C(=O)O[C@H]2C)c(F)c1`: the growth was 43.3%. In the case of `CCOc1c(C#N)c(Nc2ccc(S(N)(=O)=O)cc2)c(C#N)c2nnc(C)n12`, the growth was 101%. In the case of `CN1CCN(Cc2ccc(NC(=O)c3cncc(C#Cc4cnc5ccc(O[C@H]6CCOC6)nn45)c3)cc2C(F)(F)F)CC1` it was -57.6% (active); in that of `Clc1ccc(-c2nc3ccc(/C(=N\N=C\c4ccccc4)c4ccccc4)cc3[nH]2)cc1`, 104%. In the case of `CCCC(=O)NC(c1cccnc1)c1ccc2c(C)ccnc2c1O` (stereo not given) it was 19.2%; in that of `O=C1/C(=C/c2ccccc2[N+](=O)[O-])Oc2ccc(O)cc21`, 33.5%. In the case of `O=C(/C=C1\C=CN(CCCCO)c2ccccc21)n1ccc2ccccc21` it was 89.2%; in that of `Cc1ccc(C2CC(c3ccc(Nc4nc(NCCO)nc(Nc5ccc(Cl)cc5)n4)cc3)=Nc3c(N)nc(N)nc3N2)cc1` (stereo not given), -63.3% (active); in that of `COc1cc2c3c(n(CCCN4CCC[C@H]4C(N)=O)c(=O)c2cc1OC)-c1cc2c(cc1C3=O)OCO2`, 33.7%. Turning to `C#C[C@]1(O)CC[C@H]2[C@@H]3CC=C4c5sc(Nc6cc(OC)ccc6OC)nc5CC[C@]4(C)[C@H]3CC[C@@]21C`, the growth is 47.9%.

As to `O=C1[C@@H]2Cc3c([nH]c4ccccc34)[C@H](c3c(Cl)cccc3Cl)N2C(=O)CN1C1CCN(Cc2ccccc2)CC1`, the growth was 24.6%.

In the case of `O=C(CCCCCCN1CC(=O)N2[C@@H](c3ccccc3)c3[nH]c4ccccc4c3C[C@H]2C1=O)NO`, the growth is 60.6%.

As to `C=CCn1c(SCC(=O)Nc2cccc(C(=O)/C=C/c3cc(OC)c(OC)c(OC)c3)c2)nc2ccccc2c1=O`, the growth was 49.3%.

In the case of `COc1ccc(Cn2cc3c(c2-c2cc(OC)c(OC)c(OC)c2)CCCc2cnoc2-3)cc1N`, the growth is 35.2%. Take `CN(C)c1ncc(/C=C2\SC(=S)N(Cc3ccccc3Cl)C2=O)s1`: the growth is 70.8%.

Turning to `IP(CCCSc1n(Cc2ccc3ccccc3c2)c(-c2ccccc2)c(-c2ccccc2)[n+]1Cc1ccc2ccccc2c1)(c1ccccc1)(c1ccccc1)c1ccccc1`, the growth is 23.9%. Then `C#C[C@]1(O)CC[C@H]2[C@@H]3CC=C4c5sc(C6CCOCC6)nc5CC[C@]4(C)[C@H]3CC[C@@]21C`, with 90.8%; and `CC1COc2c(N3CCN(C)CC3)c(F)cc3c(=O)c(C(=O)N/N=C/c4cc[nH]c4)cn1c23` (stereo not given), with 26.6%. Take `COc1cc(/C=C/C(=O)c2ccc(NC(=O)CSc3nnc(-c4ccc5nc(-c6ccccc6)[nH]c5c4)o3)cc2)cc(OC)c1OC`: the growth was 97.2%. In the case of `Oc1ccccc1-c1nnc(SCc2ccc(O)c3ncccc23)n1-c1ccccc1` it was 6.65% (active).

In the case of `CC1(C)CC[C@]2(C(=O)N3CCCN(CC#N)CC3)CC[C@]3(C)C(=CC[C@@H]4[C@@]5(C)CC[C@H](O)C(C)(C)[C@@H]5CC[C@]43C)[C@H]2C1`, the growth is 66.1%. `CCN1C(=O)N(CC)C2C1NN=C1SC(c3ccccc3)=CC(=O)N12` (stereo not given): the growth is 41.4%.

Take `Oc1ccc(-c2nnc(SCc3ccc(O)c4ncccc34)n2-c2ccccc2)cc1`: the growth is 8.1% (active). For `CC(=O)Nc1nc2c(s1)C1=CC[C@H]3[C@@H]4CC[C@H](C(C)=O)[C@@]4(C)CC[C@@H]3[C@@]1(C)CC2`, the growth is 99.1%.

Turning to `CC[C@]12C=CCN3CC[C@]4(C(=C(C(=O)OC)C1)Nc1cc5c(cc14)[C@@H]1[C@H](O5)[C@@H](O)[C@@]4(CC)CC(C(=O)OC)=C5Nc6cc(OC)ccc6[C@@]56CCN1[C@@H]46)[C@@H]32`, the growth was 6.73% (active). Then `O=C(Nc1cccc(-c2nc(-c3ccc(NC(=O)c4cccs4)cc3Cl)no2)c1)Nc1ccc(NC(=O)C2CC2)c(C(F)(F)F)c1`, with -40.4% (active). Then `CCOC(=O)/C=c1\sc2n(c1=O)C1C(NN=2)N(CC)C(=O)N1CC` (stereo not given), with 59.6%. `O=C(CSc1nnc(-c2ccc(Cl)cc2)n1-c1ccccc1)Nc1ccc(F)cc1`: the growth was 95.1%. In the case of `COc1ccc2c(c1)c(-c1nnc(N)nc1-c1cn(C)c3ccccc13)cn2C` it was 95.1%; in that of `COc1cc2cc(Oc3ccc(NC(=O)c4cccc(C(F)(F)F)c4)cc3)c(C)nc2cc1OCCN(C)C`, 93.2%; in that of `O=C(CN1C(=O)CSC1=O)Nc1ccc(C(=O)/C=C/c2cc3ccccc3nc2Cl)cc1`, 66.9%.

Consider `COc1ccc(OC)c([C@H]2c3[nH]c4ccccc4c3C[C@H]3C(=O)N(CCCCCCC(=O)NO)CC(=O)N23)c1`, for which the growth is 71.6%. On to `CN1CCN(Cc2ccc(NC(=O)c3cncc(C#Cc4[nH]nc5ncncc45)c3)cc2C(F)(F)F)CC1`, for which the growth was 38.2%.

(Values after PubChem BioAssay (NCI).)
